Screening results deposited in PubChem by National Center for Advancing Translational Sciences (NCATS).
A selection: hits, their analogues and other compounds. The true share with any hit is near 11%.
BAZ2B inh: BAZ2B (human) inhibition; 360,000 tested, 4.4% active; AID 504333; AlphaScreen BAZ2B-H3K14Ac peptide displacement; Potency, µM (top dose mostly 114 µM), most hits filed as inhibitors; Q9UIF8; also: nearly all actives have a fitted effect of over 60% in size
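Complex of BAZ2B and biotin-H3K14Ac (50 nM apiece) forms over 30 min at RT, then faces library compounds up to 110 uM for another 30 min; AlphaScreen beads added, 20 min dark incubation, luminescence read.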
PI5P4Ka inh: inhibitors of human PI5P4K alpha; P48426; 330,000 tested, 1.2% active; PI5P4Kalpha enzyme, ADP-Glo luminescence, 60 min; active compounds read low; max response, %; AID 652105; active = max response of -50% or lower; inconclusive = between -30% and -50%; inactive = -30% or higher; also: value at the top dose of about 77 µM
Target sequence (P48426 whole entry, looked up): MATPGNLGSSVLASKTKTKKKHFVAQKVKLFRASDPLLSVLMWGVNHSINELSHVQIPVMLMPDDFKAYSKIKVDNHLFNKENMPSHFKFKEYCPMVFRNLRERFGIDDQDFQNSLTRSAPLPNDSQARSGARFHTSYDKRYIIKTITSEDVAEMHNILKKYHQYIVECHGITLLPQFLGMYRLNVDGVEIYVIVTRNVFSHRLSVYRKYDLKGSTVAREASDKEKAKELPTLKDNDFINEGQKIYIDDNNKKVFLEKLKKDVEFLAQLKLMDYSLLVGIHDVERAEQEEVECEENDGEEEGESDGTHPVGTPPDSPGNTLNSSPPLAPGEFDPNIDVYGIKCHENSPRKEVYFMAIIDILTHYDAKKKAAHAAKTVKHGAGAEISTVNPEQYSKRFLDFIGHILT
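Single end-point luminescence (ADP-Glo) quantified ADP from PI5P4Kalpha turnover; ATP 5 microM final, 1 h at RT, 0.1% CHAPS and 0.28 mM EGTA in HEPES pH 7.4.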
HP1b binding inh: HP1-beta chromodomain-methylated histone interaction inhibition; P83916; AlphaScreen HP1-beta / biotin-H3K9me3 peptide binding; Potency, µM (doses to about 114 µM), usual class: inhibitors; 390,000 tested, 0.56% active; AID 540317; also: nearly all actives have a fitted effect of over 70% in size
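Compound inhibition of the preformed complex between 50 nM HP1-beta and 50 nM biotinylated H3K9me3 peptide was read by AlphaScreen. Buffer was PBS pH 7.4 with 0.01% Tween-20. Incubations ran 30 min at room temperature, with 10 ug/mL donor/acceptor beads.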
JMJD2A Tudor inh: inhibitors of human JMJD2A Tudor domain. AlphaScreen JMJD2A-Tudor / H3K4me3 peptide binding. O75164. 390,000 tested, 4.4% active. Potency, µM (highest dose often 114 µM), usual class: inhibitors. AID 504339; also: nearly all actives have a fitted effect of over 50% in size
L3MBTL1 block: L3MBTL1 (human) inhibition; Q9Y468; AlphaScreen L3MBTL1–H3K9me1 peptide binding; Potency, µM (highest dose often 57.1 µM), actives largely listed as inhibitors; 230,000 tested, 0.66% active; also: nearly all actives have a fitted effect of over 60% in size
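AlphaScreen proximity signal between nickel-chelate acceptor and streptavidin donor beads (final 10 ug/mL) reports binding of 50 nM L3MBTL1 to 75 nM biotin-H3 K9me1 peptide; complex incubated with compounds 30 min at room temperature; cefsulodin titration as control.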
G9a inh: G9a (human) methyltransferase inhibition | Potency, µM (doses to about 102 µM), hits mostly inhibitors | Q96KQ7 | G9a H3K9 monomethylation, AlphaScreen, 2 h | 350,000 tested, 8.8% active; also: nearly all actives have a fitted effect of over 75% in size
Target sequence (Q96KQ7 913-1193 limits assumed): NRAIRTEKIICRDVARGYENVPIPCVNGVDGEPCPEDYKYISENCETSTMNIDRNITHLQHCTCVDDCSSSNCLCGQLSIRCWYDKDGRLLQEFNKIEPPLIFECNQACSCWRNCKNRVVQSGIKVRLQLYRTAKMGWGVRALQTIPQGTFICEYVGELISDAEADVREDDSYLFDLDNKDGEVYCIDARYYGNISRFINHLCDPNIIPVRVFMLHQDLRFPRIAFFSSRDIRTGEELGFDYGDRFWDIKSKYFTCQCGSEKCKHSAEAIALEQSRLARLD
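Using a bead-based AlphaScreen, monomethylated H3K9 product from 2 h room-temperature reactions (G9a 20 nM, peptide 500 nM, SAM 20 uM) was detected with 0.5 ug/mL rabbit anti-H3K9me1 antibody.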
Hits are given with their value; n = inactive; u = inconclusive; x = not tested or not shown; [ ] = remark or other dose. Unless noted, calls follow the shape of the dose curve; as a rule, active = well fitted inhibition curve with a large enough effect; inconclusive = small, poorly fitted or top-dose-only effect; inactive = no such curve, though single readings can be large or run the other way.

SMILES	BAZ2B inh	PI5P4Ka inh	HP1b binding inh	JMJD2A Tudor inh	L3MBTL1 block	G9a inh
CCN(CC)C(=O)CSc1nc2ncc(Br)cc2[nH]1	n	n	n	n	n	n
Cc1ccc(OC(=O)CCS(=O)(=O)c2ccc(C)cc2)cc1	n	n	n	n	x	x
ON(CCc1ccccn1)Cc1ccccc1	x	n	n	n	x	x
CCCCc1ccc(C2C(C#N)=C(N)SC(N)=C2C#N)s1	50µM	x	x	x	n	u
CC(C)N(Cc1nccn1C)C(=O)CC1C(=O)NCCN1Cc1ccc(F)cc1 (centres undefined)	n	n	n	n	x	u
COCCNC(=O)CCN1C(=O)c2cccnc2Oc2ccc(C)cc21	n	x	n	n	x	n
CCC1(C)CC2(CCCN(CCC(=O)c3ccccc3)C2)CCO1 (centres undefined)	n	n	n	n	n	50µM
CC(=O)c1ccc(NC(=O)C2CCC(CNS(=O)(=O)c3cccs3)CC2)cc1 (centres undefined)	n	x	n	n	x	n
Cc1cccc2cc(C(c3nnnn3CC3CCCO3)N3CCc4ccccc4C3)c(=O)[nH]c12 (centres undefined)	n	x	n	n	n	3.2µM
Cc1ccc(-c2ccc3nnc(SCC(N)=O)n3n2)cc1	n	n	n	n	n	45µM
Cc1nc2ccc(C(=O)N/N=C/c3cc([N+](=O)[O-])ccc3O)cc2[nH]1	35µM	n	n	56µM	n	n
O=C(NCC#CCOCc1ccccc1)c1ccccc1	n	n	n	n	n	50.1µM
CCOc1ccccc1NC(=O)CSc1ncc(S(=O)(=O)c2ccc(C)c(C)c2)c(N)n1	n	x	n	n	x	n
Cc1c(C(=O)Nc2ccc(F)cc2)cn2c(nc3ccccc32)c1C#N	n	n	n	n	x	n
O=C(Nc1ccccc1)/C(=C/c1ccc([N+](=O)[O-])cc1)NC(=O)c1ccco1	n	n	n	n	x	17.8µM
COc1ccc(-c2cc(C3C4C=CCC(C)C4C(=O)N3Cc3ccccc3)ccc2F)cc1OC (centres undefined)	x	x	n	n	x	x
COc1cc2c(cc1OC)/C(=C/C(=O)c1ccc([N+](=O)[O-])c(C)c1)NCC2	n	n	n	20µM	x	n
COc1ccc(-n2c(SCC(=O)Nc3ncc(Cl)cc3Cl)nc3ccccc32)cc1	n	x	x	x	n	45µM
CC1(C)CC(=O)c2sc(NS(=O)(=O)c3ccc(F)cc3)nc2C1	n	n	n	n	n	79µM
Cc1occc1C(=O)NCCc1ccc(Cl)cc1	n	x	n	n	x	79.4µM
Cc1cc2c(s1)c1cnn(Cc3ccc(Cl)cc3)c(=O)c1n2C	x	x	x	44.7µM	x	x
CC(=O)OCC1(C)CN(c2ccccc2)NC1=O (centres undefined)	n	n	n	n	x	14µM
O=C(N/N=C/c1ccco1)C1CC1(c1ccccc1)c1ccccc1 (centres undefined)	u	n	n	n	n	39.8µM
COc1ccc(Nc2cc(=O)n(C3CCCCC3)c(=O)[nH]2)c(OC)c1	n	n	n	n	n	x
Cc1ccc(OCC(=O)Nc2ccc(S(=O)(=O)N3CCCC3)cc2)cc1	n	n	n	n	x	79.4µM
SMILES	BAZ2B inh	PI5P4Ka inh	HP1b binding inh	JMJD2A Tudor inh	L3MBTL1 block	G9a inh
Cc1noc(C)c1C(=O)N1CCC2(CCCN(c3ccccn3)C2)CC1	x	x	x	x	x	n[12.7 µM]
COc1cccc(NC(=O)c2nnn(Cc3ccc(OC)c(Br)c3)c2N)c1	n	x	n	n	x	n
COCc1nc2cccnc2n1C1CCN(S(=O)(=O)N(C)C)CC1	n	x	n	n	x	n
COc1ccc(S(=O)(=O)Cc2ccc(C(=O)N3CCN(C(=O)c4ccco4)CC3)o2)cc1	n	n	n	n	n	u
CCCCCC(=O)N(O)C1CC(=O)N(c2ccccc2)C1=O (centres undefined)	n	n	n	22µM	n	1.4µM
CCCN1CNc2c(c(=O)[nH]c(=S)n2CCc2cc(Cl)cc(Cl)c2)C1	x	x	n	n	x	x
Fc1ccc(Nc2nc(-c3cccc(Cl)c3)c3c(n2)-c2ccccc2OC3)cc1	n	x	n	n	x	n
COCc1cc(C)n(CC(=O)Nc2cccc(C(C)=O)c2)c(=O)c1C#N	n	x	n	n	x	u
COc1ccc(CNC(=O)CN(C)CC(=O)Nc2ccccc2Br)cc1	x	n	n	n	n	x
Nc1c(C=C2C=CC(=O)C=C2)c(=O)nc2sc(CC(=O)N3CCOCC3)nn12	u	n	n	n	x	x
COc1cccc(C2NC(=S)NC(C)=C2C(=O)c2ccccc2)c1OC (centres undefined)	u	n	n	n	n	22µM
CCN(CC)c1ccc(/C=N/n2c(=S)[nH]nc(C)c2=O)cc1	n	n	n	n	n	n
CCc1ccccc1NS(=O)(=O)c1ccc(-c2coc(C)n2)cc1	u	x	n	n	x	n
Cc1ccccc1C(=O)OC(C)CN1CCN(C)CC1 (centres undefined)	n	n	n	n	x	n
CCCCn1c(SCC(=O)Nc2cccc(OC)c2)nc2ccsc2c1=O	n	x	n	n	x	n
O=C(Nc1cccc(-c2ccc(N3CCCCC3)nn2)c1)c1ccco1	n	n	n	n	n	50µM
CC1CCCN(CCCOc2ccc(Cl)cc2Br)C1 (centres undefined)	n	n	u	22µM	n	10µM
N#C/C(=N\Nc1cccc(C(F)(F)F)c1)C(=O)c1ccsc1	39.8µM	n	n	50.1µM	n	39.8µM
COc1ccc(CCN(C)C(=O)C2CCCN(C3CCN(Cc4ccccc4)CC3)C2)cc1OC (centres undefined)	35.5µM	n	22.4µM	7.94µM	x	31.6µM
O=C(O)CCCCCN1C(=O)/C(=C/c2cn(-c3ccccc3)nc2-c2cccs2)SC1=S	x	n	u	32µM	x	x
CCN1CCN(C(c2ccccc2Cl)c2c(O)cc(C)n(CCOC)c2=O)CC1 (centres undefined)	n	x	n	n	x	u
O=C(CSc1nnc(-c2ccncc2)n1-c1ccccc1)N1CCN(c2ccc(Cl)cc2)CC1	n	n	n	n	x	28µM
COc1cccc(CNC(=O)CCCn2c(=O)c3cccn3c3ccc(F)cc32)c1OC	n	x	n	n	x	n
Cc1ccc2nc(SCC(=O)Nc3ccc(C#N)cc3)[nH]c2c1	n	x	n	n	x	n
O=C(NC1CCCCC1)c1ccc(Cn2c(SCc3cccc(F)c3)nc3cccnc32)cc1	n	x	n	n	x	n
Cc1cc(C)n(Cc2ccccc2Cl)n1	n	n	n	n	n	n
CC1(COc2ccc(CC3SC(=O)NC3=O)cc2)CCCCC1 (centres undefined)	x	x	x	x	x	n[12.7 µM]
CC1=C(C(=O)N2CCOCC2)C(c2ccc(Cl)cc2)NC(=S)N1 (centres undefined)	n	n	n	n	n	70.8µM
CCc1ccc(-n2cccc2/C=C2/C(=N)N3C(=NC2=O)SN=C3S(C)(=O)=O)cc1	40µM	-61	n	56µM	u	45µM
